Test results published in PubChem BioAssay (EPA / NIEHS).
Active and inactive are the calls of the source. The calls were made as follows: active = hit-call score of the fitted dose curve at least 0.9, where 1 is the maximum; inactive = score below 0.9.

Assays:
Details in all cases: mRNA level, 48 h; actives raise or lower the signal
[1] = read-out: Bcl-2 (BAX) gene, BAX (gene 581); test: LTEA_HepaRG_BAX: Life Technologies and Expression Analysis (LTEA) Assay for Bcl-2 (BAX) gene using HepaRG (AID 2283470)
Outline: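 Cells were thawed, plated for 48 h, moved to serum-free induction medium and dosed for 48 h (highest concentration 100 uM, half-log steps, 0.5% DMSO). Total RNA was then analysed for BAX expression by qRT-PCR.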

[2] = read-out: adenosine kinase (ADK) gene, ADK (gene 132); test: LTEA_HepaRG_ADK: Life Technologies and Expression Analysis (LTEA) Assay for adenosine kinase (ADK) gene using HepaRG (AID 2283471)
Outline: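 Read-out is ADK transcript level measured by qRT-PCR and normalised to three housekeeping genes. Cells are human HepaRG, dosed for 48 h at up to 100 uM in 0.5% DMSO. Gain or loss of signal is fitted against DMSO controls.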

[3] = read-out: Alpha-fetoprotein (AFP) gene, AFP (gene 174); test: LTEA_HepaRG_AFP: Life Technologies and Expression Analysis (LTEA) Assay for Alpha-fetoprotein (AFP) gene using HepaRG (AID 2283472)
Outline: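 Chemicals were tested on differentiated HepaRG cells for 48 hours at eight concentrations up to 100 uM, with 0.5% DMSO as vehicle. AFP expression was then quantified by qRT-PCR and analyzed for gain or loss relative to DMSO.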

BCL2L11 (gene 10018) = test: LTEA_HepaRG_BCL2L11: Life Technologies and Expression Analysis (LTEA) Assay for Bcl-2 (BCL2L11) gene using HepaRG (AID 2283473)
Outline: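 Differentiated human HepaRG cells in serum-free induction medium were exposed in duplicate for 48 h to eight concentrations (top 100 uM, half-log steps, 0.5% DMSO). BCL2L11 mRNA was quantified by TaqMan qRT-PCR, normalized to ACTB/GAPDH/POLR2A, bidirectional fit versus DMSO.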

[4] = read-out: Apolipoprotein A-V (APOA5) gene, APOA5 (gene 116519); test: LTEA_HepaRG_APOA5: Life Technologies and Expression Analysis (LTEA) Assay for Apolipoprotein A-V (APOA5) gene using HepaRG (AID 2283474)
Outline: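 Differentiated human HepaRG cells were exposed in duplicate for 48 h to eight half-log concentrations from 100 uM in 0.5% DMSO. APOA5 mRNA was quantified by TaqMan qRT-PCR, normalized to ACTB, GAPDH and POLR2A, and fitted bidirectionally against DMSO.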

[5] = read-out: Apoptosis regulator Bcl-2 (Homo sapiens) (UniProt P10415); test: LTEA_HepaRG_BCL2: Life Technologies and Expression Analysis (LTEA) Assay for Bcl-2 gene using HepaRG (AID 2283475)
Outline: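 Plated human HepaRG cells are exposed to test chemicals for 48 h across eight concentrations from 100 uM downward in half-log steps (0.5% DMSO). BCL2 expression is then measured by qRT-PCR with housekeeping normalisation and fitted bidirectionally against vehicle.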

[6] = read-out: Bcl-2 (BID) gene, BID (gene 637); test: LTEA_HepaRG_BID: Life Technologies and Expression Analysis (LTEA) Assay for Bcl-2 (BID) gene using HepaRG (AID 2283476)
Outline: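 Cells are plated, cultured 48 h, switched to serum-free induction medium, then dosed 48 h (100 uM top, half-log steps, 0.5% DMSO). RNA is isolated and BID expression read by qRT-PCR.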

Caspase-3 (Homo sapiens) = Caspase-3 (Homo sapiens) (UniProt P42574); test: LTEA_HepaRG_CASP3: Life Technologies and Expression Analysis (LTEA) Assay for cysteine-aspartic acid protease (CASP3) using HepaRG (AID 2283477)
Outline: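 Differentiated human HepaRG cells in serum-free induction medium were exposed 48 h to 8-point half-log concentrations from 100 uM (0.5% DMSO vehicle). CASP3 mRNA was measured by qRT-PCR, normalised to ACTB, GAPDH and POLR2A, with bidirectional fitting against DMSO.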

[7] = read-out: Cytochrome P450 (CYP24A1), CYP24A1 (gene 1591); test: LTEA_HepaRG_CYP24A1: Life Technologies and Expression Analysis (LTEA) Assay for Cytochrome P450 (CYP24A1) using HepaRG (AID 2283478)
Outline: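 Differentiated HepaRG cells, pre-cultured 48 h, were exposed in duplicate for 48 h in serum-free induction medium to 8 half-log concentrations (top 100 uM, 0.5% DMSO). CYP24A1 mRNA was quantified by TaqMan qRT-PCR, normalized to ACTB/GAPDH/POLR2A, fitted bidirectionally versus DMSO.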

[8] = read-out: cysteine-aspartic acid protease (CASP8), CASP8 (gene 841); test: LTEA_HepaRG_CASP8: Life Technologies and Expression Analysis (LTEA) Assay for cysteine-aspartic acid protease (CASP8) using HepaRG (AID 2283480)
Outline: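 Concentration-response in duplicate up to 100 uM (half-log steps, 0.5% DMSO) on differentiated HepaRG cultures for 48 h. Expression change of CASP8 mRNA is determined by TaqMan qRT-PCR with housekeeping-gene normalization.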

Measured: outcome

Chain of Caspase-3 (Homo sapiens) (P42574 whole entry, looked up): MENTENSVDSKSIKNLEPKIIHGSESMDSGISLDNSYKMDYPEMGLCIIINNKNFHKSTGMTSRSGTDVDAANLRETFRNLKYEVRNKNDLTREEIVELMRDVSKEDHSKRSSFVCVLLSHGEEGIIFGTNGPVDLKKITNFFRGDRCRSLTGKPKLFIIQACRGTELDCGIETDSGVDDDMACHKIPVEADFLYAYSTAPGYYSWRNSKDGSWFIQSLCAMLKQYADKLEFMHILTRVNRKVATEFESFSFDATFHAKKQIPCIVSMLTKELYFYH
Chain of Apoptosis regulator Bcl-2 (Homo sapiens) (P10415 whole entry, looked up): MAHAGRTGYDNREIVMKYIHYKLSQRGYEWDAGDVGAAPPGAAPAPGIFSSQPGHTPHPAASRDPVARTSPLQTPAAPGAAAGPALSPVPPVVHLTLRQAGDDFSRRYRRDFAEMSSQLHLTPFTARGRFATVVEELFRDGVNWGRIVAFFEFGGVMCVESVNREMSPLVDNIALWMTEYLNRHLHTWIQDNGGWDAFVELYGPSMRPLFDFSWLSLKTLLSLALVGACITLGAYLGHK

O=C(O)c1ccc([N+](=O)[O-])cc1
inactive: all assays above
